An excerpt weighted towards active compounds, which were near 6.2% of everything screened.
GRIN3A LBD mod: modulates the human NR3A ligand-binding domain | NR3A LBD differential scanning fluorimetry, Tm shift; 0% = protein alone, 100% = glycine-bound protein | Tm shift relative to glycine control, % at 25 µM | hit rate 2.5% among 340,000;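 active = melting temperature shift of at least 10% of the positive control shift, at one fixed dose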
NTR1 agonist: agonists of human neurotensin receptor NTR1. AID 493036. activation, % at 20 µM. hit rate 0.17% among 330,000. NTR1-U2OS beta-arrestin-GFP spot imaging, agonist mode;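 active = activation at or above 40% of the spot to cytoplasm intensity ratio, with at least 20 cells analyzed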
Target sequence (P30989 whole entry, looked up): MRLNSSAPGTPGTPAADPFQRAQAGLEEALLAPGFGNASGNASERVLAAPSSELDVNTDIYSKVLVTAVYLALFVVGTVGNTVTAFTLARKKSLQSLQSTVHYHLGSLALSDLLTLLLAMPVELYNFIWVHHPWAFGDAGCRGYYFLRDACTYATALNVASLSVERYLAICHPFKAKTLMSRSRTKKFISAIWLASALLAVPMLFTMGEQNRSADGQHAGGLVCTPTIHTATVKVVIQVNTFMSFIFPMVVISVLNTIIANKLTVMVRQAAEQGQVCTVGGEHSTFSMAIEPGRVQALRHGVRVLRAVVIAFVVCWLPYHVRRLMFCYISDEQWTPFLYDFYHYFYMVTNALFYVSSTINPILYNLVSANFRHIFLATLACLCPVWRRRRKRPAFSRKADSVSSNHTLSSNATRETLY
AI-2 QS mod: modulators of Vibrio harveyi AI-2 quorum sensing system. activity change, % at 7.5 µM. Vibrio harveyi JMH597 AI-2 luminescence/OD600 ratio, 9 h; stronger effect = lower value; strain lacks LuxN and CqsS sensors; 0 = neutral-control median. AID 2094. hit rate 0.4% among 300,000; in the data active = activity change below about -75%, passing the limit was not always enough;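 note: luminescence divided by OD600 gain over 9 h not by final OD600 alone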
Cardio protect: modulators protecting cardiomyocytes from myocardial damage | protection from H2O2 cell death, % at 20 µM | H9c2 cardiomyocytes, H2O2 injury protection, ATPLite, 2 h | hit rate 0.63% among 360,000 | AID 588492;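 active = compounds giving at least 50% protection of heart cells from peroxide-induced death in the single-dose screen, raw or plate-pattern-corrected value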
AHR act: human AHR activation; P35869; AHR-responsive luciferase reporter cells, luminescence; activation, % at 5 µM; hit rate 2.5% among 320,000; AID 2796; in the data active = activation above about 47%
Mot1-301 SUMO: inhibitors of SUMOylation pathway: yeast Mot1-301 growth rescue; AID 2716; hit rate 1% among 320,000; S. cerevisiae Mot1-301 growth rescue, ATP luminescence, 38.5C; percent above DMSO median, 100 means doubled; growth rescue, % at 18.8 µM;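 active = every valid replicate shows activation above 250% relative to neutral control wells; inactive = the rest, any valid replicate at or below 250%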
Of the large screens only hits and unclear results are named; the others gave an inactive call.

O=C(Nc1ccc(NS(=O)(=O)c2ccccc2)cc1)c1ccccc1Cl	GRIN3A LBD mod 35 (no result: AI-2 QS mod)
Cc1ccc2oc(-c3cccc(NC(=O)Cn4cnc5c(=O)n(C)c(=O)n(C)c54)c3)nc2c1	none (no result: GRIN3A LBD mod, Cardio protect, Mot1-301 SUMO)
COc1ccc2oc(=O)c(-c3csc(Nc4cccc(O)c4)n3)cc2c1	GRIN3A LBD mod 27
O=C(COc1ccccc1Cl)Nc1ccc2c(c1)C(=O)NC2=O	none
O=C(Cc1ccccc1Cl)Nc1ccc(S(=O)(=O)Nc2nccs2)cc1	none
COc1cc(C(=O)NC2CC(C)CC(C)(C)C2)cc(OC)c1OC (stereo unspecified)	none (no result: GRIN3A LBD mod, NTR1 agonist, AI-2 QS mod, AHR act, Mot1-301 SUMO)
Nc1sc(-c2ccccc2)n[n+]1Cc1cccc2cccnc12	AI-2 QS mod -87.9, AHR act 85.1
C=CCn1c(SCC(=O)NCCc2ccccc2)nc2c([nH]c3ccccc32)c1=O	AHR act 60.1
Cc1cc(OCC(=O)Nc2cccnc2)c2c(C)cc(=O)oc2c1	AHR act 63.7
O=S(=O)(NCCc1ccc(Cl)cc1)c1cccc2cccnc12	none
Cc1cc(C)cc(N2CC(C(=O)OCC(=O)Nc3cc(C)on3)CC2=O)c1 (stereo unspecified)	none
COc1ccc(C(=O)NCCNc2ccc([N+](=O)[O-])cc2)cc1	GRIN3A LBD mod 14.3
Clc1cccc(-c2noc3ncnc(Nc4ccc5c(c4)OCO5)c23)c1	AHR act 55.2
COc1cccc(NC(=O)c2ccc(-c3ccc([N+](=O)[O-])cc3)o2)c1	GRIN3A LBD mod 17
CCC(C(=O)Nc1ccc([N+](=O)[O-])cn1)c1ccccc1 (stereo unspecified)	none
COc1ccc(NC(=O)C2CC2(Cl)Cl)cc1S(=O)(=O)N1CCCCC1 (stereo unspecified)	none (no result: GRIN3A LBD mod, NTR1 agonist, AI-2 QS mod, AHR act, Mot1-301 SUMO)
COCCN(Cc1ccccc1)C(=O)C1CCN(C(=O)Nc2ccccc2)CC1	none (no result: AI-2 QS mod)
O=C(c1ccc(-n2cnnn2)cc1)N1CCOCC1	Mot1-301 SUMO 303
O=C(Nc1ccc(N2CCOCC2)cc1)c1ccc(Cl)c(S(=O)(=O)N2CCCCC2)c1	none (no result: AI-2 QS mod)
CC(=O)c1cccc(NC(=O)Nc2cnn(Cc3ccc(Cl)cc3Cl)c2)c1	GRIN3A LBD mod 14
O=C(NCCNc1ccc([N+](=O)[O-])cc1)c1ccc(Cl)cc1	GRIN3A LBD mod 12.8 (no result: Mot1-301 SUMO)
N#Cc1cnc(Nc2ccc(F)cc2)nc1N	GRIN3A LBD mod 13.3
CC(=O)Oc1cc(C(=O)OCC(=O)NC23CC4CC(CC(C4)C2)C3)cc(OC(C)=O)c1OC(C)=O	Cardio protect 84 (no result: NTR1 agonist, AI-2 QS mod, AHR act, Mot1-301 SUMO)
COc1ccc(-c2csc(NC(CO)c3nc4ccccc4n3Cc3ccc(C)cc3)n2)cc1 (stereo unspecified)	none
CC1(C)Cc2c(sc3nc(-c4ccccc4)n(N)c(=O)c23)CO1	none
COC(=O)c1ccccc1NC(=O)NN1CCN(C)CC1	none
COCCN(CCOC)C(=O)c1sc2nc(-c3ccccc3)cn2c1C	none
COc1cc2c(C#CCCO)c(-c3ccsc3)oc(=O)c2cc1OC	Cardio protect 64 (no result: AI-2 QS mod)
COc1cccc(/C=N\NC(=O)C2C(=O)NCC2c2ccccc2)c1O (stereo unspecified)	Cardio protect 72.5
CCn1c(=O)n(CC)c2cc(N3CCCC3)c(NC(=O)c3ccc(C)c([N+](=O)[O-])c3)cc21	none
O=C(/C=C/c1ccc([N+](=O)[O-])cc1)Nc1cccc(C(=O)Nc2ccccc2C(=O)O)c1	GRIN3A LBD mod 17 (no result: NTR1 agonist, AI-2 QS mod)
CCCCOc1ccc(C(=O)N/C(=C\c2ccc(OC)cc2)C(=O)OCc2ccco2)cc1	Cardio protect 57.3
COc1ccccc1NS(=O)(=O)c1cccc(C(=O)N/N=C(\C)c2ccc(-n3ccnc3)cc2)c1	AHR act 66.8
COc1ccc(/C=N/NC(=O)Cn2ccnc2C)cc1OC	none
O=C(O)CSc1nc2ccc(C(=O)c3ccccc3)cc2[nH]1	none (no result: AHR act)
Cc1ccc(C(=O)Oc2ccc(Cl)c3cccnc23)cc1[N+](=O)[O-]	Cardio protect 52.9
CC(=O)c1ccc(NC(=S)NCc2ccc(Cl)cc2Cl)cc1	GRIN3A LBD mod 16
CCN(CC(=O)NCc1ccc(Cl)cc1)C(=O)CSCC(=O)Nc1cccc(C)c1	none

Screens from PubChem.
